The supplement of paper PMC3334620
Over roughly 33,000 sequences, “E-score (-0.5 to 0.5)” has its median near -0.035; the highest 2% begin near 0.35. The full list was thinned out, with the highest values kept by preference.

The sequences below were run against T1, Pdr3 (UniProt P33200) (assay: PBM E-score (8-mer binding enrichment) (E-score (-0.5 to 0.5)); higher = stronger / more preferred TF binding). Settings: protein concentration: 200 nM; construct: GST-full length.
T1 sequence: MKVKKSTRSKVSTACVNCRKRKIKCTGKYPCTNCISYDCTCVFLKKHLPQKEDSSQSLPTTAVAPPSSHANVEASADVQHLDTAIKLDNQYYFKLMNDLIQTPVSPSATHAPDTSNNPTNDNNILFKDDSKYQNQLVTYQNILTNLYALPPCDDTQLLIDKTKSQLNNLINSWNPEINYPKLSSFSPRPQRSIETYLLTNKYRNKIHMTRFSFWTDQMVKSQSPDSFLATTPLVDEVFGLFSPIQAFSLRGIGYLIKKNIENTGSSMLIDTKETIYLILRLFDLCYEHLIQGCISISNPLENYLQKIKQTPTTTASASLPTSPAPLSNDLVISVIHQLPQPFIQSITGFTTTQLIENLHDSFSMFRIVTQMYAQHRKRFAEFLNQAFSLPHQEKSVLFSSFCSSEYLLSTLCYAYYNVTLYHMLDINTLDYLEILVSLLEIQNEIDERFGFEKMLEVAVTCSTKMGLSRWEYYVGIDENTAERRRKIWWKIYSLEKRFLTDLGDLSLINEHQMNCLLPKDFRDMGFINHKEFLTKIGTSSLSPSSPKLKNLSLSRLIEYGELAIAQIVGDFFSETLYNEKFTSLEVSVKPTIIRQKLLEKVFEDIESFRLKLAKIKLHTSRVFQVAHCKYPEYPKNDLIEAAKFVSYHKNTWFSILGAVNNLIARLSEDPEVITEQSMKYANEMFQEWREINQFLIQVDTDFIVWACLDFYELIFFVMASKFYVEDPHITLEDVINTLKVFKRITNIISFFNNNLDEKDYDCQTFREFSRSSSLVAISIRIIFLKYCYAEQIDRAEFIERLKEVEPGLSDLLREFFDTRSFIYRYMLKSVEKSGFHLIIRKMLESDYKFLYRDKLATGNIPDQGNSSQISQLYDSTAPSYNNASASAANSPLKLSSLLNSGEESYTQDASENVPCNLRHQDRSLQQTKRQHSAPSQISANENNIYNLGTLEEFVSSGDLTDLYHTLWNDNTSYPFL
Procedure: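 Universal 'all 10-mer' protein binding microarrays (Agilent AMADID 015681) probed with GST-tagged S. cerevisiae TFs (full-length or DBD) made by in vitro transcription/translation (PURExpress), about 100-200 nM. Bound TF was detected with fluorescent anti-GST. Each ungapped 8-mer (which stands for itself and its reverse complement) is scored by the PBM enrichment score (E-score), a modified Wilcoxon-Mann-Whitney statistic from -0.5 to +0.5, computed with the Universal PBM Analysis Suite. Scale: above 0.35 generally sequence-specific binding.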
With CGCCCGGA the “PBM E-score” value was 0.396. In the case of AAGGATAC, the “PBM E-score” value was -0.00551. With ACCGGCAC the “PBM E-score” value was 0.192. CACTCCTA was tested, and the “PBM E-score” value was -0.112. In the case of AGGAATAG, the “PBM E-score” value was -0.072. For AAAGAGGA, the “PBM E-score” value was -0.131. For ACCCTCCC, the “PBM E-score” value was 0.299. In the case of ATCAAAGA, the “PBM E-score” value was -0.143. In the case of AAGGCCAG, the “PBM E-score” value was -0.0965. In the case of GTGGTGGA, the “PBM E-score” value was -0.0783. In the case of TCCCCGGA, the “PBM E-score” value was 0.411. With GATACGGC the “PBM E-score” value was 0.014. For CCGGACAG, the “PBM E-score” value was 0.338. For GGTGCACC, the “PBM E-score” value was -0.0384. ACTTACCG was tested, and the “PBM E-score” value was 0.233. CAGACGAA was tested, and the “PBM E-score” value was 0.199. In the case of ATCCGTGA, the “PBM E-score” value was 0.306. For AGGTGTGA, the “PBM E-score” value was -0.138. GGAACCTA was tested, and the “PBM E-score” value was 0.3. For CGCGGTCC, the “PBM E-score” value was 0.384. In the case of AGGAAAAG, the “PBM E-score” value was 0.0387. In the case of CCACCTTA, the “PBM E-score” value was -0.0834. In the case of CTCTCGTA, the “PBM E-score” value was -0.00771. TGGCGGAA was tested, and the “PBM E-score” value was 0.359. With AGCATACC the “PBM E-score” value was -0.0406. In the case of ATCGGATA, the “PBM E-score” value was 0.325. GTCGGAAC was tested, and the “PBM E-score” value was 0.458. With ATCCGTTC the “PBM E-score” value was 0.322. In the case of ATTTCCGG, the “PBM E-score” value was 0.456. With ACAATTTG the “PBM E-score” value was -0.117. CCAACCGC was tested, and the “PBM E-score” value was 0.146. GGCGCGGA was tested, and the “PBM E-score” value was 0.352. In the case of CCTCTAAC, the “PBM E-score” value was -0.199. CCGGCCCA was tested, and the “PBM E-score” value was -0.0155. With GTGCAGTA the “PBM E-score” value was -0.0405. In the case of GAACGCAA, the “PBM E-score” value was 0.133. For GCTTCCGA, the “PBM E-score” value was 0.405. CCCGGGTA was tested, and the “PBM E-score” value was 0.438. CCGTTTTC was tested, and the “PBM E-score” value was 0.202. In the case of TCCGGGAA, the “PBM E-score” value was 0.386. For ACCATAGG, the “PBM E-score” value was -0.229. With ATATAAGG the “PBM E-score” value was 0.167. In the case of AGGCGGAA, the “PBM E-score” value was 0.35. In the case of AACGCATC, the “PBM E-score” value was -0.139. In the case of GCGAGAGA, the “PBM E-score” value was -0.148. For AGTTCTAA, the “PBM E-score” value was 0.00941. GTCGGCTA was tested, and the “PBM E-score” value was 0.0468. GGAGTCAC was tested, and the “PBM E-score” value was -0.0786. For CGCTTTGC, the “PBM E-score” value was 0.0905. AATGTTAT was tested, and the “PBM E-score” value was 0.00821. For GGTTCTTA, the “PBM E-score” value was -0.0791. With ACCCCCGG the “PBM E-score” value was 0.17. In the case of GCCGGGGA, the “PBM E-score” value was 0.2. CCGGCTTA was tested, and the “PBM E-score” value was 0.356. In the case of TTCCCCAA, the “PBM E-score” value was -0.0249. In the case of ACACGGCC, the “PBM E-score” value was 0.14. With CAGGACCG the “PBM E-score” value was -0.0353. CCCGGATA was tested, and the “PBM E-score” value was 0.34. With CCCTCGGC the “PBM E-score” value was 0.173. In the case of GGGAAAAC, the “PBM E-score” value was 0.0253. With CTGCCCCA the “PBM E-score” value was -0.045. In the case of ATCGCCGG, the “PBM E-score” value was 0.373. CGGATATC was tested, and the “PBM E-score” value was 0.391. TCGGGTAA was tested, and the “PBM E-score” value was 0.0953. TTACCGAA was tested, and the “PBM E-score” value was 0.105. In the case of CGATCCGA, the “PBM E-score” value was 0.326. For ACCCGTGA, the “PBM E-score” value was 0.0325. AAAGTTGA was tested, and the “PBM E-score” value was -0.0975. For GTCAGTAA, the “PBM E-score” value was -0.145. TAGCCGCA was tested, and the “PBM E-score” value was -0.0883. For CTGGAACA, the “PBM E-score” value was 0.117. ATTACTAA was tested, and the “PBM E-score” value was -0.0285. For CGCCGGGA, the “PBM E-score” value was 0.382. With CACCCGAG the “PBM E-score” value was 0.204. In the case of CGGGAAAA, the “PBM E-score” value was 0.221. For AGTCGACC, the “PBM E-score” value was 0.0168. In the case of ATGCGGTC, the “PBM E-score” value was 0.21. With GTCAGAAC the “PBM E-score” value was -0.132. For ATCCCGTG, the “PBM E-score” value was 0.396. AGGAACCC was tested, and the “PBM E-score” value was 0.00054. GAGGAACC was tested, and the “PBM E-score” value was 0.0227. For CTAGGTGC, the “PBM E-score” value was -0.121. AACTCCGG was tested, and the “PBM E-score” value was 0.416. ATCCGCAA was tested, and the “PBM E-score” value was 0.222. For GCGCGGCC, the “PBM E-score” value was 0.219. In the case of CCGTCCCG, the “PBM E-score” value was 0.371. ACTGCCCG was tested, and the “PBM E-score” value was 0.179.
